{
  "source": "PubChem BioAssay (NCI)",
  "note": "“And” between values parts separate entries of the source, which are not always exact repeats. Equal entries are not always repeated. This is part of a sample that, as a whole, favours compounds with a hit. Of some 83,000 tested, about 20% had one in any assay.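 Compound tested at a single concentration for 48 hours in 96-well plates; a percent growth value below 10 was scored as active.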 The source made the active and inactive calls.",
  "data": [
    {"test_system": "MDA-MB-468 breast", "test": "NCI-60 one-dose screen, 48 h (100 = growth as untreated, 0 = no growth, -100 = all killed)", "conditions": "10 µM", "procedure": "Growth inhibition of the MDA-MB-468 human Breast tumor cell line is measured as a screen for anti-cancer activity. Cells are grown in 96 well plates and exposed to the test compound for 48 hours. Compounds are tested at a single concentration, which is 10^-5 M for most compounds. The reported endpoint is percent growth (GI% or GIPRCNT), where numbers from 0 - 100% represent growth inhibition, and numbers from -100% - 0 represent cell death. For example, a value of 40 represents 60% growth inhibition. A value of 0 means no net growth occurred over the course of the experiment. A value of -40 indicates 40% of cells at the beginning of the experiment died by the end of the experiment. A value of -100 means all cells are dead at the end of the experiment.\nNCI-60 Human Tumor Cell Lines Screen was performed using the standard one-dose NCI protocol, which is described in more detail at https://dtp.cancer.gov/discovery_development/nci-60/default.htm.\nCompounds with GIPRCNT values below 10 were considered active. Activity score was based on GIPRCNT using the following formula: […]\nScore is 0 for GIPRCNT values of 100 or above, 50 for GIPRCNT values of 0, and 100 for GIPRCNT values of -100.", "values": [
      {"smiles": "NS(=O)(=O)c1ccc(N=Nc2c(O)n(CC(=O)Nc3ccccc3Br)c3ccccc23)cc1", "growth": "35.8% (inactive)"},
      {"smiles": "CC(=O)c1ccc(Nc2nc(SC(C)C)nc(-c3ccccc3)c2C#N)cc1", "growth": "131% (inactive) and -1.07% (active)"},
      {"smiles": "COc1ccc(C2N(c3ccc(Br)cc3)N=C(C(C)=O)N2[C@H]2[C@H](OC(C)=O)O[C@H](COC(C)=O)[C@@H](OC(C)=O)[C@@H]2OC(C)=O)cc1", "note": "(stereo not given in full)", "growth": "72.6% (inactive)"},
      {"smiles": "C/C(=N\\NC(N)=S)c1ccc(Nc2nc(SC(C)C)nc(-c3ccccc3)c2C#N)cc1", "growth": "28.2% (inactive)"},
      {"smiles": "Brc1ccc(/C=C/c2n(Cc3ccc4ccccc4c3)c3ccccc3[n+]2Cc2ccc3ccccc3c2)cc1", "growth": "-88.7% (active)"},
      {"smiles": "O=C(NO)c1ccc(CNc2nc(-c3ccccc3)c3ccccc3n2)cc1", "growth": "-0.98% (active)"},
      {"smiles": "Nc1nc(-c2ccccc2)cc(-c2cc3ccccc3nc2Cl)n1", "growth": "77% (inactive)"},
      {"smiles": "CCCn1c(=O)c2[nH]c(-c3ccc(OCc4nc5ccc(C)cc5[nH]4)cc3)nc2n(CCC)c1=O", "growth": "16.7% (inactive)"},
      {"smiles": "CCCn1c(=O)c2[nH]c(-c3ccc(OCc4nc5ccccc5[nH]4)cc3)nc2n(CCC)c1=O", "growth": "23.6% (inactive)"},
      {"smiles": "CC(=O)Nc1ccc(-c2cn(-c3cccc(C(=O)Nc4cc(C(F)(F)F)cc(C(F)(F)F)c4)c3)nn2)cn1", "growth": "-46.5% (active)"},
      {"smiles": "CCCCCCCCCCCCCCCCCCCC(=O)NCCc1c[nH]c2ccc(O)cc12", "growth": "128% (inactive)"},
      {"smiles": "N#Cc1ccc(NC(=O)CSc2ccc(-c3ccc(Br)cc3)nn2)cc1", "growth": "62.5% (inactive)"},
      {"smiles": "CN(C)c1cccc2c(S(=O)(=O)Nc3cccc(-c4csc(NC(=O)CCCCCN5CCN(c6cc7c(cc6F)C(=O)N(C6CCC(=O)NC6=O)C7=O)CC5)n4)c3)cccc12", "note": "(stereo not given)", "growth": "59.7% (inactive)"},
      {"smiles": "O=C(CSc1ccc(-c2ccc(Cl)cc2)nn1)Nc1ccc(Cl)c(C(F)(F)F)c1", "growth": "16.5% (inactive)"},
      {"smiles": "COc1ccc2[nH]c(O)c(N=NC(=O)c3cc(-c4ccc(C)cc4)nc4ccccc34)c2c1", "growth": "76.2% (inactive)"},
      {"smiles": "COC1CC(Cn2cc(COc3ccc4ccc(=O)oc4c3)nn2)C(OCc2ccccc2)C(OCc2ccccc2)C1OCc1ccccc1", "note": "(stereo not given)", "growth": "93.4% (inactive)"},
      {"smiles": "CC(=O)c1cc(C(=O)c2ccc3c(c2)NC(=O)CO3)n2ccc3ccccc3c12", "growth": "50% (inactive)"},
      {"smiles": "N#Cc1ccc(-c2nn(-c3ccc(C(=O)O)cc3)cc2CNc2cc(Cl)cc(Cl)c2)cc1", "growth": "43.4% (inactive)"},
      {"smiles": "CC(=O)NNc1ccc2nnc(-c3ccc(Br)cc3)n2n1", "growth": "97.4% (inactive)"},
      {"smiles": "CC(C)C1=C[C@@]23CC[C@@H]4[C@](C)(CCC[C@]4(C)C(=O)NCc4ccccc4)[C@H]2C[C@@H]1[C@H]1C(=O)CCC(=O)[C@H]13", "growth": "70.1% (inactive)"},
      {"smiles": "N#Cc1c(NC(=O)c2ccc(C(F)(F)F)cc2C(F)(F)F)sc2c1CCC(=O)C2", "growth": "-79.9% (active)"},
      {"smiles": "O=C(O)CCCCCCCCCCN1C(=O)/C(=C/c2cnc(-c3ccccc3)s2)SC1=S", "growth": "90.9% (inactive)"},
      {"smiles": "O=C(CNc1nc(-c2ccccc2)cs1)Nc1ccccc1", "growth": "-78% (active)"},
      {"smiles": "O=C(c1ccc(Cl)cc1)C1[C@H](c2ccc(Br)cc2)[C@@H](c2ccccc2)NC12C(=O)Nc1ccc(Cl)cc12", "note": "(stereo not given in full)", "growth": "-90% (active)"},
      {"smiles": "C=CC(=O)Nc1nc(-c2cccc(NS(=O)(=O)c3cccc4c(N(C)C)cccc34)c2)cs1", "growth": "-87.8% (active)"},
      {"smiles": "CN1C(=O)N(C)C2SC(N/N=C/c3ccccc3)=NC21", "note": "(stereo not given)", "growth": "10% (active)"},
      {"smiles": "O=C(CSc1nnc(-c2c[nH]c3ccccc23)n1-c1ccccc1)Nc1ccc(C(=O)/C=C/c2ccc(Cl)cc2)cc1", "growth": "65.9% (inactive)"},
      {"smiles": "N#Cc1c(-c2ccc(Cl)cc2)cc(-c2ccccc2)nc1OCc1ccccc1", "growth": "65.4% (inactive)"},
      {"smiles": "CO[C@H]1CSS[C@@H]1Cn1nc(-c2ccc(Oc3ccccc3)cc2)c2c(N)ncnc21", "growth": "-21.2% (active)"},
      {"smiles": "CC1(C)CC[C@]23CC[C@]4(C)[C@H](CC[C@@H]5[C@@]6(C)CC[C@H](N)C(C)(C)[C@@H]6CC[C@]54C)[C@H]2[C@H]1OC3=O", "growth": "-95.6% (active)"},
      {"smiles": "CCN1CCN(c2ccc(NC(=O)Nc3ccc(-c4cc(C(=O)NC)c5ncccc5n4)cc3)cc2C(F)(F)F)CC1", "growth": "-96.4% (active)"},
      {"smiles": "O=c1c2ccccc2nc(COc2ccccc2)n1/N=C/c1ccc(N2CCOCC2)cc1", "growth": "117% (inactive)"},
      {"smiles": "O=C1CCC(N2Cc3c(C#CCCCNC(=O)c4ccc(NC(=O)[C@@H]5NC6(CCCCC6)[C@@]6(C(=O)Nc7cc(Cl)ccc76)[C@H]5c5cccc(Cl)c5F)cc4)cccc3C2=O)C(=O)N1", "note": "(stereo not given in full)", "growth": "39.3% (inactive)"},
      {"smiles": "S=c1nc(-c2ccccc2)cc(-c2cc3ccccc3nc2Cl)[nH]1", "growth": "66.8% (inactive)"},
      {"smiles": "COc1ccc(C(=O)/C=C/c2ccc(Cl)c(C(F)(F)F)c2)cc1S(N)(=O)=O", "growth": "-93.4% (active)"},
      {"smiles": "O=C(NCCCCC(c1ccc(F)cc1)c1ccc(F)cc1)NCCCc1cccnc1", "growth": "-3.04% (active)"},
      {"smiles": "COC(=O)C(Cc1ccc(O)c(O)c1)NC(=O)C(CSC/C=C(\\C)CCCC(C)CCCC(C)CCCC(C)C)NC(C)=O", "note": "(stereo not given)", "growth": "6.4% (active)"},
      {"smiles": "Cc1ccc2nc(-c3ccc(-c4nnc(SCC(=O)Nc5ccc(Cl)cc5)o4)cc3)[nH]c2c1", "growth": "46.8% (inactive)"},
      {"smiles": "CCOC(=O)C1=C(N)N(c2ccccc2)C2=C(C(=O)CC(C)(C)C2)C1c1ccc(Cl)cc1", "note": "(stereo not given)", "growth": "33.2% (inactive)"},
      {"smiles": "O=C1N/C(=N\\c2nccs2)S/C1=C\\c1cccs1", "growth": "10.4% (inactive)"}
    ]}
  ]
}
